Measured values as given in PubChem BioAssay (NCATS).
Results filed as inconclusive are left out. A number with no mark means an inactive call. Calls of active or inactive are those of the source. The call rests on the fitted dose curve; in most records, active means well fitted curve in the direction sought with a large enough effect; inconclusive means small, poorly fitted or top-dose-only effect, or another doubt; inactive means no such curve, though single readings can be large; an effect the other way counts as inactive or inconclusive.

Tests used:
[1] = biological target: Furin (Homo sapiens) (UniProt P09958); test: Furin counterscreen qHTS for Zika virus inhibitors (AID 1347149); further: nearly all actives have a fitted effect of over 70% in size; further: potency means the concentration at half of the fitted maximal effect;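 on activity change, negative = inhibition: purified recombinant full-length human furin enzyme at 5 nM; fluorescence gain from furin cutting a BOC-RVRR-AMC peptide substrate over 15 min; top concentration of the series differs between compounds; plate controls were no-inhibitor control for no effect and no-enzyme control for full effect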
Summary of the method: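 Fluorogenic cleavage of BOC-RVRR-AMC (2 microM final, Km ~15 µM) was monitored (ex 340, em 450 nm) at 37C after 15 min RT preincubation of 5 nM furin with compounds in HEPES pH 7.0 buffer with CaCl2 and Triton X-100. Percent inhibition was fitted to a 4-parameter Hill curve.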

[2] = tested on: Zika virus NS2B-NS3 protease (unlinked complex); test: Confirmatory screen GU AMC qHTS for Zika virus inhibitors (AID 1347153);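 further: enzyme at 25 nM with substrate at 10 µM below its Km of 18.3 µM; potency means the concentration at half of the fitted maximal effect; nearly all actives have a fitted effect of over 70% in size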
Summary of the method: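 Compounds were preincubated 15 min at room temperature with 25 nM noncovalent NS2B-NS3 protease at pH 8.0; AMC substrate added at 10 microM and 15-min fluorescence gain (340/450 nm) converted to percent inhibition, fitted 4-parameter.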

[3] = Confirmatory screen NINDS Rhodamine qHTS for Zika virus inhibitors (AID 1347161); further: nearly all actives have a fitted effect of over 60% in size; further: potency means the concentration at half of the fitted maximal effect;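 on activity change, negative = inhibition: purified Zika NS2B-NS3 protease with linked NS2B cofactor domain and Rhodamine110 peptide substrate; plate controls were no-inhibitor control for no effect and no-enzyme control for full effect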
Summary of the method: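 Each compound, titrated, sat 15 min with 25 nM linked protease before 1.5 microM Rhodamine110 substrate went in. Fluorescence gain over the next 15 min, in pH 8.0 Tris with Tween 20, gave Hill-fitted curves.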

[4] = tested on: Zika virus NS2B-NS3 protease (linked); test: 384 well plate NINDS AMC confirmatory qHTS for Zika virus inhibitors (AID 1347163); further: potency means the concentration at half of the fitted maximal effect; nearly all actives have a fitted effect of over 50% in size
Summary of the method: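 Linked protease 5/30/60 nM final; cpds up to 1 mM final, ~15 min preinc. Substrate Ac-VKTGKR-AMC 30 microM final. RT, dark, 25 min; FI ex 355/em 460; normalized to no-enzyme/no-inhibitor ctrls.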

[5] = tested on: Zika virus NS2B-NS3 protease (linked construct); test: 384 well plate NINDS Rhodamine confirmatory qHTS for Zika virus inhibitors (AID 1347164);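 further: fluorescence from protease cleavage of Ac-LKRR-rhodamine 110 substrate; nearly all actives have a fitted effect of over 65% in size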; further: potency means the concentration at half of the fitted maximal effect;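 on activity change, negative = inhibition: top concentration of the series differs between compounds; plate controls were no-inhibitor control for no effect and no-enzyme control for full effect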
Summary of the method: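 Linked protease at a final 5 nM, 30 nM or 60 nM was preincubated ~15 min with compounds, then given 10 microM Ac-LKRR-Rhodamine 110. Fluorescence (ex 485/em 538 nm) after 25 min in the dark at room temperature.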

[6] = Vero cells viability qHTS for Zika virus inhibitors (AID 1347167); further: potency means the concentration at half of the fitted maximal effect
Summary of the method: (§1)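 Counter-screen for cytotoxicity of hits from NS2B-NS3 protease qHTS. Overnight-attached cells (2.5 x 10^5 cells/mL, DMEM/4% FBS) were dosed in titration, incubated 24 to 48 hours, then assayed by CellTiter Glo.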

[7] = HepG2 cells viability qHTS for Zika virus inhibitors (AID 1347168); further: on the % scale 0 is the no-effect control and ±100 the full control effect
Summary of the method: as §1

[8] = tested on: NIH3T3; test: qHTS assay to identify novel small-molecules to repurpose for Merkel cell carcinoma treatment (AID 1296009); settings: MCC and control cell lines, CellTiter-Glo viability, 72 h; series mostly up to 9.27 µM; further: nearly all actives have a fitted effect of over 60% in size; further: potency means the concentration at half of the fitted maximal effect
Summary of the method: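 Cells exposed to NPC (8-point) and MIPE (11-point) compound dilutions for 72 hr at 37 degree celsius; viability read by CellTiter-Glo luminescence, normalized to no-cell and DMSO in-plate controls.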

[9] = NCATS anti-infectives library activity on HEK293 viability as a counter-qHTS vs the C. elegans viability qHTS (AID 1745854); further: on the % scale 0 is the no-effect control and ±100 the full control effect
Summary of the method: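 HEK293 cells, 1500 per well, exposed 24 hr at 37C in 5% CO2 to compounds in a 1:5 titration, up to 41.7 uM final. Viability read as CellTiter-Glo luminescence after 10 min at room temperature.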

[10] = NS1 protein of Zika virus - qHTS assay to identify small molecule inhibitors in human HEK 293 cells (AID 1347053);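 further: plate controls were infected untreated cells for no effect and uninfected cells for full effect; nearly all actives have a fitted effect of over 55% in size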
Summary of the method: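 Inhibition of NS1 expression was scored in HEK 293 cells given compound 1 h ahead of MR766 virus (MOI = 0.5). Following 24 h at 37 C, two anti-NS1 antibodies generated a TR-FRET signal, scaled between uninfected and infected controls.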

[11] = qHTS of pediatric cancer cell lines to identify multiple opportunities for drug repurposing: Primary screen for Saos-2 cells (AID 1347097); settings: Saos-2 viability, CellTiter-Glo ATP luminescence, 48 h; further: potency means the concentration at half of the fitted maximal effect; nearly all actives have a fitted effect of over 40% in size
Summary of the method: (§2)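 500-1,000 cells/well; 5 h pre-incubation 37 °C/5% CO2; compound pinned; 48 h; CellTiter-Glo, 15 min RT; luminescence. MIPE 11-pt from 0.78 nM, NPC 8-pt from 0.59 nM final. Bortezomib 2.3 µM final as positive control.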

[12] = qHTS of pediatric cancer cell lines to identify multiple opportunities for drug repurposing: Primary screen for NB1643 cells (AID 1347099); further: nearly all actives have a fitted effect of over 50% in size; further: potency means the concentration at half of the fitted maximal effect
Summary of the method: as §2

[13] = qHTS of pediatric cancer cell lines to identify multiple opportunities for drug repurposing: Primary screen for OHS-50 cells (AID 1347103); settings: OHS-50 osteosarcoma viability, CellTiter-Glo luminescence, 48 h; further: potency means the concentration at half of the fitted maximal effect; nearly all actives have a fitted effect of over 40% in size
Summary of the method: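 Cells (500-1,000/well) rested 5 h, then received compounds for 48 h; metabolically active cells were measured by CellTiter-Glo luminescence. Final concentrations spanned up to 46 µM (MIPE, 11-point) or 0.59 nM-46 µM (NPC, 8-point) in primary screens, 11-point in follow-ups.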

[14] = tested on: Zika virus NS2B-NS3 protease; test: Primary screen GU AMC qHTS for Zika virus inhibitors (AID 1347154);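 further: 0% = no-inhibitor control and -100% = no-enzyme control; nearly all actives have a fitted effect of over 70% in size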
Summary of the method: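 Unlinked Zika NS2B hydrophilic domain/NS3 protease domain noncovalent complex (25 nM final) in 10 mM Tris-HCl pH 8.0, 0.01% Tween 20, with AMC peptide substrate. Fluorescence (ex 340, em 450 nm) change over 15 min, room temperature; percent inhibition fitted to 4-parameter Hill equation.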

[15] = qHTS to identify inhibitors of the type 1 interferon - major histocompatibility complex class I in skeletal muscle: primary screen against the NCATS Pharmaceutical Collection (AID 1347407);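 further: luminescence of HiBiT knocked into endogenous HLA-B as interferon-induced MHC class I level; on the % scale 0 is the no-effect control and ±100 the full control effect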
Summary of the method: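 Immortalized human myoblasts (C25cl48) with HiBiT knocked into endogenous HLA-B*08:01 were stimulated with 4 ng/ml IFN-beta and treated with compounds (8-point, 1:5, top 46 uM final) for 24 h at 37 C; HiBiT lytic luminescence read.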

[16] = biological target: Protein phosphatase 1D (Homo sapiens) (UniProt O15297); test: RapidFire Mass Spectrometry qHTS Assay for Modulators of WT P53-Induced Phosphatase 1 (WIP1) (AID 1347424);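 further: amount of dephosphorylated VEPPL-S-QETFS peptide product formed by WIP1; plate controls were DMSO wells for no effect and GSK830371 inhibitor control at 10 µM for full effect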
Summary of the method: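 WIP1 (10 nM final) was preincubated 1 h at room temperature with compounds in Tris-HCl pH 7.5, 30 mM MgCl2, TCEP, EGTA, BSA; 2 uM VEPPL-pS-QETFS phosphopeptide was added for 5 min, quenched with formic acid, and dephosphorylated product quantified by RapidFire MS.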

[17] = Primary qHTS for small molecule stabilizers of the endoplasmic reticulum resident proteome: Secreted ER Calcium Modulated Protein (SERCaMP) assay (AID 1508630); further: on the % scale 0 is the no-effect control and ±100 the full control effect
Summary of the method: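 GLuc-SERCaMP-expressing SH-SY5Y cells, pretreated 16 h with compound, are challenged with thapsigargin to empty ER calcium stores; after 4 h, coelenterazine is added directly to the medium and luminescence is imaged.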

[18] = biological target: N-terminal Xaa-Pro-Lys N-methyltransferase 1 (Homo sapiens) (UniProt Q9BV86); test: Confirmatory qHTS for Inhibitors of N-terminal methyltransferase 1 (NTMT1): MTaseGlo Assay (AID 1645874); further: nearly all actives have a fitted effect of over 65% in size; further: potency means the concentration at half of the fitted maximal effect;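 on activity change, negative = inhibition: luminescence from SAH made as NTMT1 methylates SPKRIA peptide using SAM; 0% = DMSO control and -100% = no-enzyme control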
Summary of the method: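 qHTS format: NTMT1 125 nM, SAM 100 uM, peptide SPKRIA 1 uM final; 15 min compound preincubation, 30 min reaction at room temperature. MTase-Glo luminescence.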

[19] = P-glycoprotein substrates identified in KB-3-1 adenocarcinoma cell line, qHTS therapeutic library screen (AID 1346986);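 further: potency means the concentration at half of the fitted maximal effect; potency is for cytotoxicity meaning loss of cell viability; nearly all actives have a fitted effect of over 60% in size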
Summary of the method: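 KB-3-1 parental cells and P-gp-overexpressing KB-8-5-11 (colchicine omitted during assay) plated at 500 cells/well, dosed in dose-response, incubated 72 h at 37 degree C. CellTiter-Glo luminescence read; KB-8-5-11 also tested with tariquidar.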

[20] = Drug repurposing screens with cells derived from glioblastoma tumor samples (AID 1345199); settings: GBM patient neurospheres viability, ATP luminescence, 48 h; further: on the % scale 0 is the no-effect control and ±100 the full control effect; nearly all actives have a fitted effect of over 40% in size
Summary of the method: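 Four patient lines of CD133+ GBM neurospheres were screened at several concentrations; hits were retested in those lines plus three slower-growing GBM lines, using 48-hour treatment and ATP-based viability.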

Chain of Furin (Homo sapiens) (P09958 whole entry, looked up): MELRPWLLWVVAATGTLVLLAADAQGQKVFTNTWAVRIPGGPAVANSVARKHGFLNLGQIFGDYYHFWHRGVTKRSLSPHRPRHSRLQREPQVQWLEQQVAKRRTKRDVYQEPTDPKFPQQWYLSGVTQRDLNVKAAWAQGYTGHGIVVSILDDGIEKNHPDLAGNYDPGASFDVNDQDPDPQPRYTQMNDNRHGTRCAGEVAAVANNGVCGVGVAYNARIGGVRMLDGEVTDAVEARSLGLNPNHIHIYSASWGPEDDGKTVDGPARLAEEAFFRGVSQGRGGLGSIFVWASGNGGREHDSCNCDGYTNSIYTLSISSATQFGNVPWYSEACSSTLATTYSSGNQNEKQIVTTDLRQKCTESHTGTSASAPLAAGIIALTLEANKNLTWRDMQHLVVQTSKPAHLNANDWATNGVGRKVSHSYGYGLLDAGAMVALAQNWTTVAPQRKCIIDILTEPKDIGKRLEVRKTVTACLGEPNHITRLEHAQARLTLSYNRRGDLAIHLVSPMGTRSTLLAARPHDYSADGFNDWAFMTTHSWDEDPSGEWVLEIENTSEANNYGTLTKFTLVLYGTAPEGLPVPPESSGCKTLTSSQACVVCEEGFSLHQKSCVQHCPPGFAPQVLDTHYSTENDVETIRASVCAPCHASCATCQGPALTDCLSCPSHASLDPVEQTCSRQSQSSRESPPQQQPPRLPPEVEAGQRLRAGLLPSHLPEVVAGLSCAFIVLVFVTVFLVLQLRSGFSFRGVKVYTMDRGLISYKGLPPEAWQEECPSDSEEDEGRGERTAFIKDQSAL
Chain of N-terminal Xaa-Pro-Lys N-methyltransferase 1 (Homo sapiens) (Q9BV86 whole entry, looked up): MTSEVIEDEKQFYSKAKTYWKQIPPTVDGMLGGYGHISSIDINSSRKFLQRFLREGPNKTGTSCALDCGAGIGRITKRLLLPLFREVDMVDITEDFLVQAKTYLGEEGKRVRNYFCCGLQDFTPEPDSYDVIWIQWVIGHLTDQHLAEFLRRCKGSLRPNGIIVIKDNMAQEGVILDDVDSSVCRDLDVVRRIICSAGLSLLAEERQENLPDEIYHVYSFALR
Chain of Protein phosphatase 1D (Homo sapiens) (O15297 whole entry, looked up): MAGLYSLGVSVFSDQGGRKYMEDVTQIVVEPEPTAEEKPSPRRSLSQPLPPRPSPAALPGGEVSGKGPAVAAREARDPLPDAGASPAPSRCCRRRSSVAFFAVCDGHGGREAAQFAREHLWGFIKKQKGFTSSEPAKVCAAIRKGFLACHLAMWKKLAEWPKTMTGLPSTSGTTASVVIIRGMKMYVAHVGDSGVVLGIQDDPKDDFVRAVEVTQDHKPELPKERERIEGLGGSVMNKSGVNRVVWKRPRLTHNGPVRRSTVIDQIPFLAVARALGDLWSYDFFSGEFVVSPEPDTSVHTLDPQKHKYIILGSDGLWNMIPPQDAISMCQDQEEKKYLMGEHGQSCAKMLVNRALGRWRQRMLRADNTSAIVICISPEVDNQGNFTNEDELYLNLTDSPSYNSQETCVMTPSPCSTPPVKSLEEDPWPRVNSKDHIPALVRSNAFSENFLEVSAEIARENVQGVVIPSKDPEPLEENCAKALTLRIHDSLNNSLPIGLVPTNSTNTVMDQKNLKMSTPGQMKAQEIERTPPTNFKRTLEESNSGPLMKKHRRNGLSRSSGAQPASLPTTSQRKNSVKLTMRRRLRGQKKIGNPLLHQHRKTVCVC

## CC1CCN(C(c2ccc(F)cc2)c2ccc(C(C)C(=O)O)cc2-c2ccc(C(F)(F)F)cc2)CC1 (stereo not drawn)
[1]
  Potency: inactive
[2]
  Potency: 15.6 µM (active)
[3]
  Potency: 3.12 µM (active)
[4]
  Potency: 0.891 µM (active)
[5]
  Potency: 2.51 µM (active)
[6]
  Potency: 18.6 µM (active)
[7]
  Potency: inactive

## O=C(c1ccc(F)c(F)c1Nc1ccc(I)cc1F)N1CC(O)([C@@H]2CCCCN2)C1
[8]
  Potency: 9.2 µM (active)

## CCOC(=O)c1cccc(CNc2ccc(N(C)C(=O)Nc3ccccc3)cc2)c1
[9]
  outcome: inactive

## CN(Cc1ccc(C(=O)O)cc1)c1ccc(OCc2c(-c3c(Cl)cccc3Cl)noc2C2CC2)nc1C(F)(F)F
[1]
  Potency: 9.61 µM (active)
[2]
  Potency: 13.9 µM (active)
[3]
  Potency: 2.21 µM (active)
[4]
  Potency: 3.98 µM (active)
[5]
  Potency: 6.31 µM (active)
[6]
  Potency: inactive
[7]
  Potency: inactive

## CCN(CC)c1ccc(C(=C2C=CC(=[N+](CC)CC)C=C2)c2cc(S(=O)(=O)O)ccc2S(=O)(=O)[O-])cc1
[10]
  outcome: inactive
[11]
  Potency: 21.1 µM (active)
[12]
  Potency: 21.1 µM (active)
[13]
  Potency: 17.4 µM (active)
[14]
  Potency: inactive
[15]
  outcome: inactive
[16]
  outcome: inactive

## O=C(NC(NC(=S)Nc1ccc(F)c([N+](=O)[O-])c1)C(Cl)(Cl)Cl)C(c1ccccc1)c1ccccc1 (stereo not drawn)
[14]
  Potency: inactive
[17]
  Potency: inactive

## COc1ccccc1NC(=O)Nc1ccc2ccccc2c1
[18]
  Potency: inactive

## CC(=O)N1c2ccc(-c3ccc(C(=O)O)cc3)cc2C(Nc2ccc(Cl)cc2)CC1C (stereo not drawn)
[1]
  Potency: inactive
[3]
  Potency: 12.4 µM (active)
[5]
  Potency: 70.8 µM (active)
[7]
  Potency: inactive

## O=C(NCc1ccc(Oc2ccccc2)cc1)c1nc(-c2cc(Br)c(O)c(Br)c2)no1
[4]
  Potency: 2.51 µM (active)
[5]
  Potency: 1.58 µM (active)
[7]
  Potency: inactive

## CC(C)(C)c1ccc(-c2nc3ccccc3[nH]2)cc1
[18]
  Potency: 8.91 µM (active)

## Oc1ccc(Nc2nc(-c3ccc(Cl)cc3)cs2)cc1
[14]
  Potency: inactive

## C=CC(=O)Nc1cc(Nc2nccc(-c3cn(C)c4ccccc34)n2)c(OC)cc1N(C)CCN(C)C
[19]
  Potency: 10.3 µM (active)

## CN(CC(=O)N(Cc1ccc(C2CCCCC2)cc1)c1ccc(C(=O)O)cc1)S(=O)(=O)c1c(F)c(F)c(F)c(F)c1F
[2]
  Potency: 22.1 µM (active)
[4]
  Potency: 50.1 µM (active)
[5]
  activity change, negative = inhibition: -179% [at 100 µM]

## C=C1[C@@H](C2=CC(=O)OC2)CC[C@@]2(O)[C@@H]1CC1[C@H]2CC[C@@H]2C[C@@H](O[C@H]3O[C@@H](C)[C@@H](O[C@@H]4O[C@H](CO[C@@H]5O[C@H](CO)[C@@H](O)[C@H](O)[C@H]5O)[C@@H](O)[C@H](O)[C@H]4O)[C@H](OC)[C@H]3O)CC[C@]12C (stereo partly drawn)
[8]
  Potency: inactive

## CS(=O)(=O)c1ccc(-c2cn3ccccc3n2)cc1
[10]
  outcome: inactive
[11]
  Potency: 16.8 µM (active)
[12]
  Potency: inactive
[13]
  Potency: 17.4 µM (active)
[1]
  Potency: 5.39 µM (active)
[2]
  Potency: 24.1 µM (active)
[3]
  Potency: inactive
[6]
  Potency: inactive
[15]
  outcome: inactive
[16]
  outcome: inactive
[17]
  Potency: inactive
[18]
  Potency: 9.55 µM (active)

## COc1cc(N2CCN(C(C)=O)CC2)ccc1Nc1ncc(Cl)c(Nc2ccc(N3CCN(C(C)=O)CC3)cc2OC)n1
[19]
  Potency: 14.6 µM (active)
[18]
  Potency: 49.4 µM (active)

## CCNC(=O)[C@@H]1CCCN1C(=O)[C@H](CCCN=C(N)N)NC(=O)[C@H](CC(C)C)NC(=O)[C@@H](CC(C)C)NC(=O)[C@H](Cc1ccc(O)cc1)NC(=O)[C@H](CO)NC(=O)[C@H](Cc1c[nH]c2ccccc12)NC(=O)[C@H](Cc1cnc[nH]1)NC(=O)[C@@H]1CCC(=O)N1
[20]; at 45.9 µM (top of the series), tumour line B
  activity, negative = cell killing: -5.52%
[20]; at 45.9 µM (top of the series), tumour line D
  activity, negative = cell killing: 4.71%
[20]; at 46 µM (top of the series), tumour line A
  activity, negative = cell killing: -26.4%
[20]; at 46.1 µM (top of the series), tumour line C
  activity, negative = cell killing: 1.53%

## Cc1cc(CS(=O)(=O)c2ccccc2)cc(OCc2ccc(CN3CCC[C@@H]3CO)cc2)c1
[18]
  Potency: inactive

## N#C[C@@H]1C[C@@H]2C[C@@H]2N1C(=O)[C@@H](N)C12CC3CC(CC(O)(C3)C1)C2
[9]
  outcome: inactive

## Nc1nc(NCC2CCC(CNS(=O)(=O)c3cccc4ccccc34)CC2)nc2ccccc12 (stereo not drawn)
[14]
  Potency: inactive
[17]
  Potency: inactive

## COCCNCc1ccc(-c2cc3nccc(Oc4ccc(NC(=S)NC(=O)Cc5ccc(F)cc5)cc4F)c3s2)nc1
[19]
  Potency: 23.1 µM (active)
